KB-V1 MDR tox – KB-V1 MDR subline cytotoxicity; hit rate 3.4% among 400,000; Potency, µM (titrated, usually from 46.1 µM), most hits filed as cytotoxic; KB-V1 MDR cells viability, CellTiter-Glo, 72 h; AID 1347076; also: nearly all actives have a fitted effect of over 60% in size
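KB-V1 cells (P-gp-expressing MDR subline of KB-3-1) in phenol-red-free DMEM with 10% FBS were exposed to library compounds over a concentration series for 72 h at 37 degrees C. Viability read by CellTiter-Glo luminescence; concentration-effect curves fitted after normalization.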
KB-3-1 tox – kills parental KB-3-1 adenocarcinoma cells | Potency, µM (highest dose often 46.1 µM), usual class: cytotoxic | hit rate 1.4% among 400,000 | AID 1347075 | KB-3-1 viability, CellTiter-Glo ATP luminescence, 72 h; also: nearly all actives have a fitted effect of over 60% in size
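Viability of parental KB-3-1 cells, measured by CellTiter-Glo luminescence, followed a 72 h incubation at 37 °C with pinned compounds in phenol-red-free DMEM containing 10% FBS.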
HT1080NT lethal – kills 2HG-producing HT-1080-NT fibrosarcoma cells | HT-1080-NT fibrosarcoma viability, CellTiter-Glo ATP luminescence, 48 h | Potency, µM (titrated, usually from 46.1 µM), usual class: cytotoxic | hit rate 1.6% among 360,000 | AID 686970;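 also: NT is the 2HG producing partner of a matched IDH1 knockdown line; nearly all actives have a fitted effect of over 55% in size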
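A 48-hour cytotoxicity screen used HT-1080-NT cells plated 2 hours before compound delivery. ATP-based CellTiter-Glo luminescence measured viability, normalized to DMSO and no-cell controls.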
HT1080 IDH1KD tx – toxicity to HT-1080 IDH1 knockdown cells (counter line); hit rate 2% among 360,000; HT-1080 IDH1 knockdown viability, ATP luminescence, 48 h; AID 686971; Potency, µM (titrated, usually from 46.1 µM), hits mostly cytotoxic
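Viability of IDH1-knockdown HT-1080 fibrosarcoma cells was assessed by CellTiter-Glo after 48 h at 37 °C with titrated compound; concentration-effect curves were classified by fit quality and response size.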
TDP1 cell CPT – DT40-hTDP1 cell growth loss with CPT. chicken DT40 Tdp1-/-;hTDP1 cells + 20 nM CPT, ATP luminescence, 48 h. Potency, µM (highest dose often 46.2 µM), most hits filed as inhibitors. hit rate 12% among 420,000. AID 686979; also: nearly all actives have a fitted effect of over 55% in size
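Chicken DT40 Tdp1-/- cells complemented with human TDP1, 400 cells/well, exposed to compounds plus 20 nM camptothecin for at least 48 h at 37 C; viability read as ATP content by CellTiter-Glo luminescence.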
DT40 TDP1 no CPT – qHTS for Inhibitors of human tyrosyl-DNA phosphodiesterase 1 (TDP1): qHTS in cells in absence of CPT; DT40 Tdp1-/- hTDP1 cells, no CPT, ATP luminescence, 48 h; Potency, µM (doses to about 46.2 µM), actives largely listed as inhibitors; hit rate 15% among 420,000; AID 686978, 2013; also: nearly all actives have a fitted effect of over 55% in size
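Stably hTDP1-transfected Tdp1-null chicken DT40 cells were treated with library compounds minus camptothecin and grown for at least 48 hr at 37 °C, after which cellular ATP was quantified by luminescence.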
A number is an active result; . = inactive; ? = inconclusive; / = not tested or not shown; [ ] = dose if it differs, or a comment. An excerpt weighted towards active compounds, which were near 19% of everything screened. Calls follow the shape of the dose curve; as a rule, active = well fitted curve in the direction sought with a large enough effect; inconclusive = small, poorly fitted or top-dose-only effect, or another doubt; inactive = no such curve, though single readings can be large; an effect the other way counts as inactive or inconclusive.

SMILES | KB-V1 MDR tox | KB-3-1 tox | HT1080NT lethal | HT1080 IDH1KD tx | TDP1 cell CPT | DT40 TDP1 no CPT
C/C(=N\NC(=O)c1ccccc1O)c1ccc(NC(=O)Cc2ccccc2)cc1 | 16µM | ? | . | . | . | .
Cc1ccc(C(=O)Nc2ccccc2C(=O)N2CC(C)OC(C)C2)cc1 (configuration not stated) | . | . | . | . | . | .
CSc1nnc(CCNC(=O)OC(C)(C)C)o1 | . | . | . | . | . | .
O=C(COc1ccccc1)Nc1ccc2[nH]c(=O)[nH]c2c1 | . | . | . | . | . | .
COc1ccc(C2=NOC(Cn3nc(C(=O)NCc4ccccc4OC)cc3-c3ccccc3)C2)cc1 (configuration not stated) | . | . | . | . | 23µM | 21µM
COc1cc([N+](=O)[O-])cc(/C=N/NC(=O)c2cc(-c3ccccc3)nc3ccccc23)c1O | ? | ? | ? | ? | 21µM | 23µM
O=C(OCc1ccccc1)N1CCC2CC1c1ccc(N3CCNCC3)cc12 (configuration not stated) | . | . | ? | . | 9.2µM | 7.3µM
Cc1nn(CC(=O)NCc2ccc(N(C)C)cc2)c(=O)c2nn(-c3ccccc3)c(C)c12 | ? | . | / | / | ? | ?
O=C(OCc1ccccc1)N1CCC2CC1c1cc(N3CCN(C(=S)NCCc4ccccc4)CC3)ccc12 (configuration not stated) | ? | . | . | . | ? | ?
O=c1oc(CCCO)cc2ccc(/C=C/c3cccc([N+](=O)[O-])c3)cc12 | . | . | . | . | . | ?
O=C(NN1CCOCC1)c1cc(-c2cccs2)nc2ccccc12 | . | . | . | . | . | ?
CC(Sc1nc2ccccc2s1)C(=O)NC1CCCc2ccccc21 (configuration not stated) | 21µM | . | . | . | ? | 23µM
COc1cccc(NC(=O)c2ccc(-c3ccccc3[N+](=O)[O-])o2)c1 | ? | . | . | . | ? | ?
CCOc1ccccc1CNC(=O)Cn1ccc2cc(S(=O)(=O)N3CCC(C)CC3)ccc21 | . | . | . | . | ? | 21µM
COc1ccc(C(=O)N/C(=C\c2ccc(Cl)cc2)C(=O)NCc2ccncc2)cc1 | . | . | . | . | . | .
COc1cc2c(=O)n(CCCN3CCOCC3)c(=S)[nH]c2c(OC)c1OC | . | . | . | . | 5.8µM | 23µM
O=C(NC1CC1)c1ccc(Cn2c(SCc3ccc(F)cc3)nc3cccnc32)cc1 | / | / | / | / | . | .
COc1ccc(Cl)cc1NC(=O)c1cccc([N+](=O)[O-])c1O | 21µM | 12µM | ? | ? | 12µM | 8.2µM
FC(F)(F)c1cccc(NC(=S)NNC(=S)NCc2ccccc2)c1 | ? | . | ? | . | ? | 26µM
COc1ccc(-c2nc(SCC(=O)NCCCc3ccccc3)n[nH]2)cc1 | / | / | / | / | 16.4µM | 20.6µM
O=[N+]([O-])c1cc(-c2nc(-c3ccccc3)no2)ccc1NC1CCCCC1 | ? | . | / | / | . | .
CC(NC(=O)c1ccccc1)C(=O)NC1CCCc2ccccc21 (configuration not stated) | . | . | . | . | . | .
CC(C)(C)n1nnnc1C(c1ccccc1)N1CCN(c2ncc(C(F)(F)F)cc2Cl)CC1 (configuration not stated) | ? | ? | . | ? | ? | ?
C[N+]1(CCC(=O)c2ccccc2)CCCCC1 | . | ? | . | . | 3.26µM | 2.59µM
CCOC(=O)c1ccc(NC(=S)N(CCCN2CCCC(C)C2)Cc2cccs2)cc1 (configuration not stated) | . | . | . | . | ? | 26µM
SMILES | KB-V1 MDR tox | KB-3-1 tox | HT1080NT lethal | HT1080 IDH1KD tx | TDP1 cell CPT | DT40 TDP1 no CPT
O=C(Cc1cccs1)Nc1ccccc1NC(=O)Cc1cccs1 | . | . | . | . | . | .
COc1ccc(S(=O)(=O)NCc2ccccn2)cc1OC | . | . | . | . | . | .
COc1ccc(C2c3c(n(C)c4ccccc34)C(=O)N2CC(=O)Nc2c(C)cc(C)cc2C)cc1 (configuration not stated) | . | . | / | / | ? | ?
CN(C)CCCN(C(=O)c1ccc2c(c1)OCCO2)c1nc2ccccc2s1 | / | / | / | / | ? | 16µM
CCOC(=O)c1cccc(NC(=O)CC(c2cc(OC)c(OC)c(OC)c2)N2Cc3ccccc3C2=O)c1 (configuration not stated) | . | . | / | / | ? | ?
CC(C)CCC[C@@H](C)[C@H]1CC[C@H]2[C@@H]3CC[C@@H]4C[C@H](O)CC[C@]4(C)[C@H]3CC[C@]12C | / | / | / | / | . | .
CN(C)CCCNc1ncnc2oc(-c3ccccc3)c(-c3ccccc3)c12 | . | ? | ? | 23.1µM | ? | ?
Cc1ccc(CN2c3ccccc3-c3nc(SCC(=O)Nc4c(C)cc(C)cc4C)ncc3S2(=O)=O)cc1 | . | . | / | / | ? | ?
Cc1ccccc1-c1cc(N(C)C)ncn1 | / | / | / | / | . | .
COC(=O)[C@]1(C)N[C@H](CN(C)C(=O)Nc2ccc(Cl)cc2)[C@@H]2C(=O)N(C)C(=O)[C@@H]21 | . | . | . | . | . | .
CCN1CCN(S(=O)(=O)c2ccc(Cl)c(C(=O)N(C)Cc3cccc(Cl)c3Cl)c2)CC1 | ? | . | . | . | 16µM | 21µM
Cc1ccccc1-c1ccc(/C=C2/SC(N3CCOCC3)=NC2=O)o1 | ? | . | . | ? | 2.9µM | 7.3µM
O=C(CSc1nc2ccccc2c(=O)n1-c1ccc(F)c(Cl)c1)Nc1cccc(S(=O)(=O)N2CCOCC2)c1 | . | . | . | . | 16.4µM | ?
CCCn1c(N)c(C(=O)CSc2nnc(N)s2)c(=O)[nH]c1=O | . | . | . | . | . | .
CCOc1ccc(OCC)c(NC(=O)CN2CCN(c3cccc(C)c3)C(C)C2)c1 (configuration not stated) | ? | ? | . | . | 14.6µM | 14.6µM
N#Cc1cc2c(nc1SCC(=O)Nc1sc3c(c1C#N)CCC3)CCCCC2 | . | . | . | . | ? | .
O=C(CN(Cc1ccc(Cl)c(Cl)c1)S(=O)(=O)c1ccccc1)N/N=C\c1ccc2c(c1)OCO2 | 20.6µM | ? | ? | .[9.24 µM] | ? | ?
Cc1cc2nc(-c3ccc(F)cc3)c(CC3CCCCC3)n2c(C)c1Br | . | . | . | . | ? | 21µM
CN(CC(=O)Nc1ccc(F)cc1)C(=O)COc1ccccc1Cc1ccccc1 | 18µM | ? | . | . | ? | ?
COC(=O)c1c(C)oc2ccc(NS(=O)(=O)c3cccs3)cc12 | ? | ? | . | . | ? | .
CCOC(=O)C1(CCCc2ccccc2)CCN(C(=O)C2=C(C)OCCO2)CC1 | ? | ? | ? | ? | ? | 21µM
Fc1ccc2cc(-c3ccsc3)ncc2c1 | . | . | . | . | . | .
O=S(=O)(CCNC1CC1)NC1CCCCC1 | . | . | . | . | . | .
Cc1ccc2nc(-c3cccc(Br)c3)c(Cc3ccccc3)n2c1 | ? | . | ? | . | 25.9µM | ?

Compound activity (PubChem)
